# Bioassay records deposited in PubChem BioAssay by National Center for Advancing Translational Sciences (NCATS).
# Most compounds without a hit are left out; they make up all but 11% or so of the library.
# L3MBTL1 block – qHTS Assay for the Inhibitors of L3MBTL1 | Lethal(3)malignant brain tumor-like protein 1 (Homo sapiens), Q9Y468 | AlphaScreen L3MBTL1–H3K9me1 peptide binding | Potency, µM (series often up to 57.1 µM), without a hit: at the highest dose activity, negative = inhibition, most hits filed as inhibitors | actives 0.66% (n = 230,000) | AID 485360, 2010; further: on the % scale 0 is the no-effect control and ±100 the full control effect; nearly all actives have a fitted effect of over 60% in size
#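 AlphaScreen assay: L3MBTL1 (50 nM final) was preincubated 30 min at room temperature with biotinylated H3(1-15)K9me1 peptide (75 nM final), then 30 min with library compounds; streptavidin donor and nickel chelate acceptor beads (10 ug/mL final) added, 30 min dark.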
# G9a block – qHTS Assay for Inhibitors of Histone Lysine Methyltransferase G9a; AID 504332, 2011; Potency, µM (series often up to 102 µM), for inactives: at the highest dose activity, negative = inhibition, actives largely listed as inhibitors; Histone-lysine N-methyltransferase EHMT2 (Homo sapiens), Q96KQ7; actives 8.8% (n = 350,000); G9a H3K9 monomethylation, AlphaScreen, 2 h; further: on the % scale 0 is the no-effect control and ±100 the full control effect; nearly all actives have a fitted effect of over 75% in size
#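 G9a (20 nM) preincubated 15 min RT with compounds, then 500 nM biotinylated H3K9 peptide and 20 uM SAM added; 2 h RT reaction. Monomethyl-H3K9 product detected by AlphaScreen with anti-H3K9me1 antibody, streptavidin donor and anti-rabbit IgG acceptor beads.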
# HP1b binding inh – HTS for Inhibitors of HP1-beta Chromodomain Interactions with Methylated Histone Tails; Chromobox protein homolog 1 (Homo sapiens), P83916; AlphaScreen HP1-beta / biotin-H3K9me3 peptide binding; Potency, µM (highest dose often 114 µM), for inactives: at the highest dose activity change, negative = inhibition, hits mostly inhibitors; actives 0.56% (n = 390,000); AID 540317, 2011; further: nearly all actives have a fitted effect of over 70% in size
#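 AlphaScreen: HP1-beta (50 nM) preformed 30 min with biotin-H3(1-18)K9me3 peptide (50 nM) in PBS pH 7.4, 0.01% Tween-20. Compound added for 30 min at RT, then streptavidin donor/nickel chelate acceptor beads (10 ug/mL) for 30 min.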
# BAZ2B block – qHTS Assay for Inhibitors of BAZ2B; Potency, µM (top dose mostly 114 µM), for inactives: at the top dose activity change, negative = inhibition, actives largely listed as inhibitors; actives 4.4% (n = 360,000); AlphaScreen BAZ2B-H3K14Ac peptide displacement; AID 504333, 2011; further: on the % scale 0 is the no-effect control and ±100 the full control effect; nearly all actives have a fitted effect of over 60% in size
#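 Multi-concentration screen (max 110 uM) measuring displacement of acetylated histone H3 peptide from BAZ2B by AlphaScreen, using 50 nM protein, 50 nM peptide and 10 ug/mL streptavidin donor plus Ni-chelate acceptor beads.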
# JMJD2A Tudor inh – qHTS Assay for Inhibitors of JMJD2A-Tudor Domain; AlphaScreen JMJD2A-Tudor / H3K4me3 peptide binding; Potency, µM (doses to about 114 µM), without a hit: at the highest dose activity change, negative = inhibition, actives largely listed as inhibitors; actives 4.4% (n = 390,000); AID 504339, 2011; further: on the % scale 0 is the no-effect control and ±100 the full control effect; nearly all actives have a fitted effect of over 50% in size
# An asterisk follows results filed as active; ? = inconclusive; nt = no result shown; [ ] = another dose, or the depositor's remark. The call rests on the fitted dose curve; in most records, active means well fitted inhibition curve with a large enough effect; inconclusive means small, poorly fitted or top-dose-only effect; inactive means no such curve, though single readings can be large or run the other way. Potency means the concentration at half of the fitted maximal effect.
SMILES,L3MBTL1 block,G9a block,HP1b binding inh,BAZ2B block,JMJD2A Tudor inh
Cc1ccc(C)c(SCC(=O)Nc2cc(C)nn2-c2ccc(F)cc2)c1,7.0%,11.2µM*,nt,6.8%,nt
O=C(O)c1ncn(Cc2ccccc2)c1C(=O)O,-5.6%,10µM*,54.7%,31.6µM*,6.31µM*
Cc1ccc(C)c(Cn2c(=O)n(C(C)C)c(=O)c3oc4ccccc4c32)c1,nt,3.7%[59 µM],27.8%,0.7%,-13.6%
CCOC(=O)C1CCCN(C(=O)c2cc(S(=O)(=O)Nc3ccccc3OC)ccc2C)C1 (configuration not stated),3.5%,0.5%,43.1%,-1.2%,-17.9%
CCN(CC)CCCn1c(=S)[nH]c2ncccc2c1=O,nt,50.1µM*,?,-8.7%,8.91µM*
CC1(C)C=C2C(=NN(c3ccccc3)C(N)=C2C#N)CO1,-7.1%,6.31µM*,38.6%,-38.1%,-30.1%
[O-]/C(=C(\C(=S)Nc1ccccc1F)[n+]1ccccc1)c1ccc(-c2ccccc2)cc1,-11.5%,31.6µM*,4.1%,-27.1%,-30.1%
CC(C)(C)N1NC2(CCCCC2)NC1=S,0.2%,?,3.0%,?,17.8µM*
CCCN1C(=O)/C(=C\C=C2/Sc3ccccc3N2CCO)SC1=S,-4.2%,?,3.5%,-27.8%,-9.8%
CCn1c(=O)c(C(=O)CN2CCCc3ccccc32)c(N)n(Cc2ccccc2)c1=O,-11.9%,-12.5%[59 µM],?,?,35.5µM*
O=C(NCc1ccccc1Cl)c1cc(-c2ccccc2)n[nH]1,nt,3.2%[59 µM],39.3%,-17.8%,-3.8%
COCC1CCCN(Cc2cn(Cc3ccccc3)nc2-c2cc3ccccc3o2)C1 (configuration not stated),-23.4%,-30.0%,24.7%,-22.0%,-27.5%
COc1cccc(=O)c2c(C)n(C)c(C)c12,?,15.8µM*,-30.2%,?,?
CCc1cccc(NC(=O)CSC2=Nc3ccccc3N=C(c3ccc(F)cc3)C2)c1,nt,-16.7%[59 µM],1.2%[57 µM],-14.9%,-17.9%
O=C(Nc1cccc(F)c1)/C(=C/c1ccco1)NC(=O)c1ccco1,nt,28.2µM*,-24.5%,-29.9%,?
Cc1ccccc1NC(=O)CSc1nc2c(c(=O)n(C)c(=O)n2C)n1C,nt,70.8µM*,15.8%,-13.8%,-7.4%
O=C(CC1OC(=O)c2ccccc21)Nc1ccc(Cl)c(S(=O)(=O)N2CCCCC2)c1 (configuration not stated),-5.4%,14.1µM*,2.9%,1.4%,-22.1%
CSc1nc2nc3c(cn2n1)C(=O)CC(c1ccccc1)C3 (configuration not stated),nt,19.8%[12.7 µM],18.8%,4.6%,-9.5%
COc1cccc(N2CCN(C(=O)/C=C/c3ccco3)CC2)c1,-28.6%,28.2µM*,-8.9%,50.1µM*,-13.5%
O=c1c(=O)n(-c2ccccc2)ccn1Cc1c(F)cccc1Cl,nt,-4.2%[59 µM],20.9%,?,-30.6%
COc1ccc(C(=O)C2CCCN(Cc3cccn3-c3ccc(Cl)cn3)C2)c(OC)c1 (configuration not stated),-9.1%,-18.7%,-16.4%,56.2µM*,-28.6%
COc1ccc(Br)cc1S(=O)(=O)NCCc1cccs1,3.6%,nt,68.3%,nt,1.3%
COc1cccc(OC)c1OCCN(C)C,nt,?,?,35.5µM*,1µM*
COc1ccc(CC(=O)Nc2nc3c(s2)CC(C(C)(C)C)CC3)cc1 (configuration not stated),nt,0.9%[59 µM],22.4%,-0.7%,-26.2%
COc1cccc(C(=O)N(Cc2cccnc2)c2nc3c(OC)ccc(C)c3s2)c1OC,nt,?,6.0%,?,?
SMILES,L3MBTL1 block,G9a block,HP1b binding inh,BAZ2B block,JMJD2A Tudor inh
C=C(C)CSC1=C(C#N)C(c2ccccc2Cl)CC(=O)N1 (configuration not stated),-0.7%,44.7µM*,?,5.2%,?
N#Cc1nc(-c2ccco2)oc1N1CCCC1,nt,25.3%[2.33 µM],0.8%,2.8%,-19.2%
COc1ccc(CNC(=O)c2cnc3sc(N4CCCC4)nn3c2=O)cc1OC,nt,27.2%[59 µM],-0.8%,-9.9%,-16.3%
CC1=C(C(=O)Nc2ccccc2)C(c2cccnc2)n2nc(SCc3ccccc3Cl)nc2N1 (configuration not stated),nt,2.4%[59 µM],51.8%,?,5.1%
CC(C)(C)OC(=O)N1CCC[C@H]1c1nnc(SCc2ccccc2F)o1,3.0%,50.1µM*,53.2%,4.5%,2.9%
COc1ccc(-c2nn[nH]n2)cc1OC,nt,-40.6%,30.8%,?,-13.1%
CS(=O)(=O)c1ccc(Cl)c(NC(=O)C2CC(=O)N(Cc3ccco3)C2)c1 (configuration not stated),?,?,27.7%,-4.2%,-2.7%
CCN(CC)CCNC(=O)Cn1cnc2sc(C)c(S(=O)(=O)N3CC(C)CC(C)C3)c2c1=O (configuration not stated),nt,-28.5%,-10.1%,3.4%,-8.6%
O=C(O)CN1CCc2ccccc2C1,-3.4%,?,-22.5%,-4.6%,28.2µM*
Cc1noc(C)c1NC(=O)Nc1ccc2c(c1)CC(=O)N([C@H](C)CO)C[C@@H](C)[C@H](CN(C)CC1CCCCC1)O2,-3.6%,nt,48.7%,nt,-23.6%
CCOC(=O)c1c(C)[nH]c(CCC(=O)NCc2ccc(OC)c(OC)c2)c1C,nt,-4.2%[59 µM],28.1%[57 µM],-2.1%,-7.8%
O=C(C1CCN(S(=O)(=O)Cc2ccccc2)CC1)N1CCN(c2cccc(C(F)(F)F)c2)CC1,nt,-31.3%[59 µM],42.8%,-0.6%,-5.0%
CSc1ccc(CNc2ccc(C)c(C)c2)cc1,-20.1%,89.1µM*,?,50.1µM*,39.8µM*
CC(C)c1nnc(NC(=O)c2sc3ccccc3c2Cl)s1,-0.7%,44.7µM*,-8.7%,0.0%,8.7%
COCCn1c(NC(=S)NC(=O)C2CC2)cc(=O)[nH]c1=O,-6.4%,?,11.5%,?,1µM*
O=C(Nc1ccc(Cl)cc1)C(Cl)C(=O)c1ccccc1 (configuration not stated),nt,11.2µM*,1.9%,-5.5%,-13.6%
Cc1ccc(NC(=O)CN(C)C(=O)c2ccc(Cl)c([N+](=O)[O-])c2)cc1,-2.2%,22.4µM*,9.1%,0.9%,-17.8%
Cc1cccc(NC(=O)CNC(=O)CSc2nc(N)cc(N)n2)c1C,1.7%,-33.5%,2.8%,13.2%,-7.5%
c1cncc(CNCc2ccco2)c1,nt,?,7.4%,70.8µM*,-13.7%
Cc1cc(NC2CCCCC2)nc(-c2ccccc2O)n1,16.3%,17.8µM*,?,56.2µM*,7.94µM*
COC(=O)c1cc2oc3ccccc3c2n1Cc1ccccc1Cl,nt,0.4%[59 µM],28.7%,12.7%,-2.9%
C=CCNC(=S)NNc1nc2c(c(=O)[nH]1)C1(CCCCC1)Cc1ccccc1-2,-6.1%,14.1µM*,?,?,?
CCn1cc2nc(SCc3ccc(F)cc3)n(CCc3ccccc3)c(=O)c2n1,nt,0.2%[59 µM],19.5%,1.8%,-13.3%
Cc1cc(Cl)ccc1NS(=O)(=O)c1ccc2c(c1)CC(C)N2C(=O)C1CCC1 (configuration not stated),nt,2.0%[59 µM],28.4%,-3.3%,-25.1%
